# Records with an inconclusive call do not appear. Where a call stands in place of a potency, no number is given. Active and inactive are the calls of the source. Unless noted, calls follow the shape of the dose curve; as a rule, active = well fitted curve in the direction sought with a large enough effect in the repeat runs; inconclusive = weak or mixed curves; inactive = no such curve, though single readings can be large; an effect the other way counts as inactive or inconclusive.
# Experiments:
# [1] = target: Calcium and integrin-binding protein 1 (Homo sapiens) (UniProt Q99828); test: Primary qHTS for Identification of Calcium Integrin Binding Protein 1 (CIB1) Competitor (AID 1508620; active = well fitted curve in the direction sought with a large enough effect; an effect the other way counts as inactive or inconclusive;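 also: GST tagged CIB1 binding a fluorescein labelled alphaIIb integrin peptide tracer; top concentration of the series differs between compounds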)
# Outline: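 Fluorescence polarization competition: CIB1-GST (1 uM final) preincubated with compound 15 min at room temperature, then FITC-labeled alphaIIb peptide (100 nM final) added for another 15 min. Polarization read at Ex 480/Em 540.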
# [2] = Primary qHTS for small molecule stabilizers of the endoplasmic reticulum resident proteome: Secreted ER Calcium Modulated Protein (SERCaMP) assay (AID 1508630; active = well fitted curve in the direction sought with a large enough effect; an effect the other way counts as inactive or inconclusive)
# Outline: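 The SH-SY5Y reporter protocol was run at 3 concentrations up to 38.3 uM (primary) or 11 concentrations (follow-up): 16 h compound, 100 nM thapsigargin for 4 h, then extracellular luciferase luminescence.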
# [3] = target: Cytochrome P450 2D6 (Homo sapiens) (UniProt P10635); test: Cytochrome P450 family 2 subfamily D member 6 (CYP2D6) small molecule antagonists: luciferase biochemical (cell-free) qHTS assay (AID 1645840); also: potency is read from the fitted curve at half-maximal effect; nearly all actives have a fitted effect of over 55% in size
# Outline: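 P450-Glo CYP2D6 system: proluciferin substrate converted by enzyme to luciferin, read by luminescence proportional to activity. Enzyme-substrate mix with compound 10 min at room temperature, then NADPH regeneration 1 h before detection reagent.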
# [4] = target: Cytochrome P450 2C9 (Homo sapiens) (UniProt P11712); test: Cytochrome P450 family 2 subfamily C member 9 (CYP2C9) small molecule antagonists: luciferase biochemical (cell-free) qHTS assay (AID 1645842); also: potency is read from the fitted curve at half-maximal effect; nearly all actives have a fitted effect of over 55% in size
# Outline: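 P450-Glo CYP2C9 system: proluciferin substrate with enzyme in mix containing 0.4% BSA, 10 min at room temperature, then NADPH regeneration solution added and incubated 1 h at 37C. Detection reagent stopped reaction; luminescence read after 20 min as RLU.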
# Calcium and integrin-binding protein 1 (Homo sapiens), sequence (Q99828 whole entry, looked up): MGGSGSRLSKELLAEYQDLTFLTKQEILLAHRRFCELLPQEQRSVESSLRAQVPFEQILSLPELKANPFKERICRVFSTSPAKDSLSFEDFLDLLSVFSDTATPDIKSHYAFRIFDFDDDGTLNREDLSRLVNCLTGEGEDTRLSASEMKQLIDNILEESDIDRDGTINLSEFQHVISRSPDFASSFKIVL
# Cytochrome P450 2D6 (Homo sapiens), sequence (P10635 whole entry, looked up): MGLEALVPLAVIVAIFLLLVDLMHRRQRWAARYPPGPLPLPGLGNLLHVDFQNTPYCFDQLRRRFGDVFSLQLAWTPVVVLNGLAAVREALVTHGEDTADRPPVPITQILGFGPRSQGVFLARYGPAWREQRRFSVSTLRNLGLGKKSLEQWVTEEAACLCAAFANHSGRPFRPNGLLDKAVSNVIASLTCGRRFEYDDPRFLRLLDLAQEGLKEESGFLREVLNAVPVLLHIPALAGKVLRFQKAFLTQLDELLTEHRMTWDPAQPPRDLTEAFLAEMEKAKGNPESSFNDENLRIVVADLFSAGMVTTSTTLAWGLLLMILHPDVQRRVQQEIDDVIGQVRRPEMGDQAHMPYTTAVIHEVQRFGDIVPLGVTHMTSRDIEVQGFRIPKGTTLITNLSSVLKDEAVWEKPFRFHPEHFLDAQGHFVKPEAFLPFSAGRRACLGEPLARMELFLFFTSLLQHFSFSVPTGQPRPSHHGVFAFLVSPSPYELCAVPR
# Cytochrome P450 2C9 (Homo sapiens), sequence (P11712 whole entry, looked up): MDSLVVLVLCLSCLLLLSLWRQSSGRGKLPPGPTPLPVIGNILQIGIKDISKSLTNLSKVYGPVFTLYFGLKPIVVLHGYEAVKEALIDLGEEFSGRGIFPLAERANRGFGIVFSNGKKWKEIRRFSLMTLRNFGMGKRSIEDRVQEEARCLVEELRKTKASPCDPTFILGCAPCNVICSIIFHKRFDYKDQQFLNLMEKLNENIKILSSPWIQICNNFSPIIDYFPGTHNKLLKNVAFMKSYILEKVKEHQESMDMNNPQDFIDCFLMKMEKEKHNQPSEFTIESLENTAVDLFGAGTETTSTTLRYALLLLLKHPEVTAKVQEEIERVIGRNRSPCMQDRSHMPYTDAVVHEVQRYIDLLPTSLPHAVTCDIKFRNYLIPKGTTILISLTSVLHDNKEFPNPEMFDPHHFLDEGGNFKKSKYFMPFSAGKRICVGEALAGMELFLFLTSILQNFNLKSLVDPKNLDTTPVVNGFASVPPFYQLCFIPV
compound,measurement,setting,value
CC(C)(Cc1ccc2ccccc2c1)NC[C@@H](O)COc1cccc(Cl)c1C#N,Potency,[1],inactive
same,Potency,[2],inactive
same,Potency,[3],379 nM (active)
same,Potency,[4],2680 nM (active)
